We go through 9 compounds from PubChem BioAssay (NCI).

Each structure is given as a SMILES string. This is part of a sample that, as a whole, favours compounds with a hit. Of some 83,000 tested, about 20% had one in any assay.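 Step 1: grow cells in 96-well plates. Step 2: add test compound at a single concentration. Step 3: incubate 48 h. Step 4: record percent growth.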 Values without a mark were called inactive. Calls of active or inactive are those of the source. How the source made its calls: active means growth percent below 10; inactive means the rest.

What all share (assay): NCI-60 one-dose screen, 48 h (100 = growth as untreated, 0 = no growth, -100 = all killed)
Settings in all cases: 10 µM unless noted

The test system of assay [1] is SR leukemia.
The test system of assay [2] is RPMI-8226 leukemia.
The subject of assay [3] is OVCAR-8 ovarian.
Assay [4] has as its system OVCAR-5 ovarian.
Assay [5] has as its system OVCAR-4 ovarian.
Assay [6] relates to SK-OV-3 ovarian.
Assay [7] concerns IGROV1 ovarian.
The test system of assay [8] is HS 578T breast.
Assay [9] deals with NCI/ADR-RES ovarian.
Assay [10] concerns T-47D breast.
The test system of assay [11] is BT-549 breast.
For assay [12], the system named is MDA-MB-435 melanoma.
Assay [13] deals with SW-620 colon.
Assay [14] deals with MCF7 breast.
The subject of assay [15] is HCT-116 colon.
Assay [16] relates to HCC-2998 colon.
Assay [17] concerns KM12 colon.

In the case of `CC(C)(C)n1nnnc1C(Nc1nccs1)c1cc2cccc3ccc4cccc1c4c32` (stereo not drawn), the growth in [1] was 84.5%; in assay [2], 94.9%; in assay [3], 97.6%; in [4], 59.7%; in [5], 95.3%; in [6], 109%. In addition, the growth in [7] is 85.5%; in assay [8] it was 88.3%; in [9], 103%; in assay [10], 73.6%; in assay [11], 100%; in assay [12], 96.2%. In addition, the growth is 98.8% in [13]; 76.3% in assay [14]; 91.7% in assay [15]; 113% in assay [16]; 101% in [17].

Take `C#C[C@]1(O)CC[C@H]2[C@@H]3CC=C4c5sc(Nc6ccc(OC)nc6)nc5CC[C@]4(C)[C@H]3CC[C@@]21C`: the growth in assay [1] is 7.7% (active); in assay [2] it was -21.7% (active); in assay [3] it was 27.7%; in [4], 83.9%; in assay [5], 76.1%; in assay [6] it was 44.4%. Besides, the growth is 29.7% in assay [7]; 3.53% (active) in [8]; 59% in assay [9]; 21.2% in [10]; 33.3% in assay [11]; 48.1% in assay [12]. The growth was -20.8% (active) in assay [13]; 4.25% (active) in assay [14]; -48.6% (active) in assay [15]; 65.5% in [16]; 19.6% in [17].

Consider `CN1CCN(c2nc(-c3cnc4ccccc4n3)cc3ccccc23)CC1`, for which the growth is 1.45% (active) in [1]; 56.7% in assay [2]; 89.7% in assay [3]; 91.1% in [4]; 100% in assay [5]; 92.1% in assay [6]. Further, the growth in assay [7] was 73.7%; in assay [8] it was 85.6%; in assay [9], 82.2%; in assay [10], 68.9%; in [11], 85.7%; in [12], 27.1%. In addition, the growth is 11.5% in assay [13]; 54.9% in assay [14]; 21.4% in assay [15]; -26.4% (active) in assay [16]; 88.1% in assay [17].

As for `CC(C)Sc1nc(NC2CC2)c(C#N)c(-c2ccccc2)n1`, the growth is 96.5% in [1]; 91% in assay [2]; 84.9% in assay [3]; 84.4% in assay [4]; -8.11% (active) in assay [5]; 78.6% in assay [6]. For the same compound, the growth in assay [7] is 19.8%; in assay [8], 68.7%; in [9], 74.5%; in [10] it was 83.5%; in assay [11] it was 105%; in assay [12], 88.1%. Further, the growth in assay [13] is 82.6%; in assay [14], 73.7%; in assay [15], 53.2%; in assay [16], 89.9%; in assay [17] it was 97.5%.

On to `NS(=O)(=O)c1ccc(Nc2nc(N/N=C/c3ccc([N+](=O)[O-])cc3)nc(Nc3ccccc3)n2)cc1`, for which the growth was 15.6% in assay [1]; 43.3% in assay [2]; 33.2% in assay [3]; 82% in assay [4]; 55.8% in assay [5]; 67.8% in [6]. Moreover, the growth in assay [7] was 52.1%; in [8] it was 53.5%; in assay [9], 93.3%; in [10], 14.1%; in [11], 18.5%; in [12] it was 33.2%. The growth in assay [13] is 18.2%; in [14], 9.76% (active); in [15] it was 16.5%; in assay [16], 19.6%; in [17] it was 37.5%.

With `COc1cc(/C=N/Nc2ccnc3cc(Cl)ccc23)cc(OC)c1O`, the growth in assay [1] was -23.9% (active); in [2], -9.43% (active); in [3], -56% (active); in assay [4], -5% (active); in assay [5] it was -50.2% (active); in [6], 109%. For the same compound, the growth in assay [7] was -83.8% (active); in assay [8] it was -38.8% (active); in [9], 2.57% (active); in [10], -56.5% (active); in [11] it was 103%; in [12] it was -85.9% (active). In addition, the growth in [13] was -30.4% (active); in assay [14] it was -72.3% (active); in assay [15], -68.7% (active); in assay [16] it was -81.9% (active); in assay [17], -53.8% (active).

With `COc1ccc(/C=N/Nc2nc(Nc3ccccc3)nc(Nc3ccc(S(N)(=O)=O)cc3)n2)cc1`, the growth is 48.5% in assay [1]; 47.7% in [2]; 67.6% in assay [3]; 85.6% in assay [4]; 66.2% in assay [5]; 105% in assay [6]. In addition, the growth was 58.7% in assay [7]; 58.3% in assay [8]; 96.3% in [9]; 63.1% in assay [10]; 85.7% in assay [11]; 76.6% in assay [12]. Moreover, the growth in [13] is 72.4%; in [14], 41%; in assay [15] it was 50.2%; in assay [16], 87%; in [17] it was 74.4%.

As to `CSc1nccc(-c2c(-c3ccc(F)c(OCc4ccc(F)cc4)c3)nc3sccn23)n1`, the growth was 73.4% in [1]; 53.2% in assay [2]; 84.4% in assay [3]; 95.4% in assay [4]; 61.8% in assay [5]; 71.4% in [6]. The growth is 55.8% in [7]; 88.2% in assay [8]; 73.6% in assay [9]; 65.9% in assay [10]; 71.3% in assay [11]; 59.7% in assay [12]. For the same compound, the growth is 48.9% in [13]; 65% in assay [14]; 51.3% in [15]; 93.4% in assay [16]; 80.1% in [17].

On to `Nc1nc(-c2cccc([N+](=O)[O-])c2)c(N=Nc2ccccc2Cl)s1`, for which the growth in assay [1] is 59.1%; in [2], 68.5%; in assay [3], 56.8%; in assay [4] it was 93.7%; in assay [5], 63.1%; in assay [6], 99.5%. The growth in [7] is 74.8%; in assay [8], 56.8%; in [9], 59.9%; in [10], 57.9%; in assay [11], 71.6%; in assay [12], 89.5%. Besides, the growth was 54.7% in assay [13]; 66.6% in assay [14]; 32.6% in assay [15]; 107% in assay [16]; 67.4% in assay [17].
